According to PubChem BioAssay (NCI):
This is part of a sample that, as a whole, favours compounds with a hit. Of some 79,000 tested, about 15% had one in any assay. Activity calls are given as the source filed them. Cut-off read from the data, not from the text of the source: active = growth inhibition above about 70%; inactive = the rest.

Legend:
[1] = NCI Yeast Anticancer Drug Screen. Data for the rad50 strain (AID 155);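 note: 0% = growth of vehicle-only cultures of the same strain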; conditions: S. cerevisiae rad50 strain growth inhibition; at 50.0 µM; active compounds read high
Outline: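 Relative growth inhibition (compound vs vehicle) was measured in yeast with a defined repair-gene alteration.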

[2] = NCI Yeast Anticancer Drug Screen. Data for the mec2-1 strain (AID 157); conditions: S. cerevisiae mec2-1 strain, at 50.0 µM, active compounds read high
Outline: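 Readout is yeast growth inhibition, normalised to vehicle-treated controls, in the mec2-1 strain exposed to compound.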

[3] = NCI Yeast Anticancer Drug Screen. Data for the sgs1 mgt1 strain (AID 161);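 note: 0% = growth of cultures given vehicle only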; conditions: S. cerevisiae sgs1 mgt1 strain, at 50.0 µM, active compounds read high
Outline: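 This yeast growth screen uses a strain with defined DNA-repair lesions; compound-treated growth is compared with vehicle-treated growth.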

[4] = NCI Yeast Anticancer Drug Screen. Data for the cln2 rad14 strain (AID 165);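 note: 0% = growth equal to vehicle treated cultures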; conditions: S. cerevisiae cln2 rad14 strain, at 50.0 µM, active compounds read high
Outline: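 Relative to vehicle controls, growth inhibition of compound-treated cln2 rad14 yeast was recorded.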

[5] = NCI Yeast Anticancer Drug Screen. Data for the bub3 strain (AID 167); conditions: S. cerevisiae bub3 mutant strain, at 50.0 µM, active compounds read high
Outline: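 Screening used yeast with an engineered genetic alteration affecting cell cycle control. Compound-exposed cultures were compared with vehicle cultures, and reduced growth was taken as inhibition.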

[6] = NCI Yeast Anticancer Drug Screen. Data for the mlh1 rad18 strain (AID 175); conditions: S. cerevisiae mlh1 rad18 strain growth inhibition; at 50.0 µM; active compounds read high
Outline: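 Test agents were incubated with a yeast strain of defined genotype (DNA damage repair defect). Inhibition of growth was derived by comparison with vehicle-exposed cultures.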

Measured: growth inhibition

O=C1C=CC(=O)N1n1c(-c2ccccc2)n[nH]c1=O
inactive: [1] 4.05% | [2] -15.6% | [3] -16.9% | [4] -2.8% | [5] -8% | [6] -53.6%

Nc1nc(N)c2[nH]cnc2n1 (tested in a mixture with another compound)
inactive: [1] -25.5% | [2] -17.1% | [3] -31.6% | [4] 11.3% | [5] -41.6% | [6] -12%

COc1cc(C)cc2c(-c3c(OC(C)=O)cc(OC(C)=O)c4c3C[C@H](C)N(C(C)=O)[C@H]4C)cc(-c3cc(-c4c(OC(C)=O)cc(OC(C)=O)c5c4C[C@H](C)N(C(C)=O)[C@H]5C)c4cc(C)cc(OC)c4c3O)c(O)c12
inactive: [1] 41% | [2] 31.5% | [3] 34.5% | [4] 7.65% | [5] -44% | [6] 16.4%

CCCCCC[n+]1ccc(C(=O)c2ccccc2)cc1
inactive: [1] 34.9% | [2] -5.8% | [3] 19.9% | [4] 7.9% | [5] 0.45% | [6] 32.6%

CC(=O)n1[nH]c(=O)n(-c2ccc(Cl)cc2)c1=O
inactive: [1] -36.5% | [2] -37.2% | [3] -30.1% | [4] 2.1% | [5] -22.2% | [6] -73%

CCOc1ccc(C(=O)OC(C)C)cc1
inactive: [1] 26.5% | [2] 4.15% | [3] 1.9% | [4] 2.7% | [5] -2.45% | [6] 6.15%

C/C(NN(C)C)=C(\C#N)C(=O)/C=C/c1cccs1
inactive: [1] 25.2% | [2] 1.75% | [3] 38.5% | [4] 25.9% | [5] 18.1% | [6] 18.8%

Nc1nc(SCc2ccc(F)cc2)c2[nH]cnc2n1
inactive: [1] 16.8% | [2] 9.35% | [3] 12.6% | [4] -8.8% | [5] 12.8% | [6] -21.9%

Cc1cccc(C[N+](C)(C)CCO)c1C
inactive: [1] -0.5% | [2] -13.2% | [3] 3.4% | [4] 6.7% | [5] 3.45% | [6] -20.6%

CC(=O)c1cccc(OCC(O)CN2CCN(c3ccc(C)cc3)CC2)c1 (stereo unspecified)
inactive: [1] -12.3% | [2] 3.95% | [3] 4.1% | [4] -8.9% | [5] 3.15% | [6] -2.25%

O=C(NC12CC3CC(NC(=O)c4ccccc4)(CC(C1)c1ccccc13)C2)c1ccccc1
inactive: [1] 42.9% | [2] 40.2% | [3] 57.4% | [4] 27.4% | [5] 52.5% | [6] 38.4%

[N-]=[N+]=Nc1ccccc1-c1ccccc1[N+](=O)[O-]
inactive: [1] 35% | [2] -6.3% | [3] 40.3% | [4] 0.4% | [5] -6.4% | [6] 28.6%

OCCS
inactive: [1] -7.35% | [2] 5.25% | [3] -8.4% | [4] -21.8% | [5] -3.45% | [6] -4.25%

Nc1nc(=O)[nH]nc1SCc1ccccc1
inactive: [1] 39.2% | [2] 0.1% | [3] 1.05% | [4] 2.45% | [5] 10% | [6] 10.5%

CCOCCC(C)(OCC)OCC
inactive: [1] -11.8% | [2] -36.1% | [3] -7% | [4] 15.7% | [5] -3.65% | [6] -5.3%

COC(=O)/C=C(\C(=O)OC)C1=C(N2CCCC2)CC(C)(C)CC1=O
inactive: [1] -7.8% | [2] -14.9% | [3] -14.1% | [4] -14.3% | [5] -14.3% | [6] -1.1%

Cc1nn(C)c(C#N)c1[N+](=O)[O-]
inactive: [1] -7.05% | [2] -30.3% | [3] -36.3% | [4] 4.4% | [5] -16.2% | [6] 0.8%

CCOC(=O)[C@H]1Nc2ccc(C)cc2C2c3ccccc3CC21 (stereo partly specified)
inactive: [1] -1.5% | [2] -28.2% | [3] 3.45% | [4] -1.7% | [5] -23.3% | [6] -22.8%

O=C(O)c1ccc(NC(=S)Nc2ccc(C(=O)O)cc2)cc1
inactive: [1] -13.5% | [2] -0.15% | [3] 19.9% | [4] -7.4% | [5] -6.15% | [6] -22.9%

O=C1c2cccc([N+](=O)[O-])c2C(=O)N1c1ncn[nH]1
inactive: [1] -5.9% | [2] -2.15% | [3] -21.9% | [4] -6.8% | [5] -43.4% | [6] 0.15%

Cc1cc2c(=O)c3ccccc3[nH]c2c(C(=O)O)c1C
inactive: [1] 5.35% | [2] 0.85% | [3] 8.25% | [4] 10.2% | [5] -14.7% | [6] 38.2%

O=C1/C(=C/c2ccccc2)SC(=S)N1C1c2ccccc2Oc2ccccc21
inactive: [1] 35.4% | [2] 14.6% | [3] 53.8% | [4] 38.8% | [5] 5.25% | [6] 30.1%

Clc1ccc2c(c1)N(C1CCCN(Cc3ccccc3)C1)c1ccccc1S2 (stereo unspecified)
inactive: [1] 45.5% | [2] 7.65% | [3] 35.1% | [4] 25.8% | [5] 43.7% | [6] 47%

N#CC(c1ccccc1)C1CCCCC1 (stereo unspecified)
inactive: [1] -8.65% | [2] -20% | [3] -4.95% | [4] -4.3% | [5] 6.1% | [6] 20.4%

COC(=O)c1c2c(cc3c1CC1(Cc4cc5c(c(C=O)c4C1)CCC5)C3)CCC2 (stereo unspecified)
inactive: [1] -50.6% | [2] -23.4% | [3] 8.25% | [4] 1.55% | [5] 14.4% | [6] 4.8%

OC(CC(c1ccccc1)c1cccc2ccccc12)(c1ccccc1)c1ccccc1 (stereo unspecified)
inactive: [1] -12.8% | [2] -17.9% | [3] -14.6% | [4] -7.65% | [5] -28.4% | [6] 3.3%

Nc1cn(Cc2ccccc2)c2nc(/C=C3/C=CC=CC3=O)c(O)n12
inactive: [1] 2.25% | [2] 1.75% | [3] -6.9% | [4] -5.45% | [5] 0.9% | [6] 8.85%

Cc1ccc(C2C3CCC(=O)C=C3CN2C=O)cc1O (stereo unspecified)
inactive: [1] 10.2% | [2] 8.4% | [3] -3.2% | [4] -44.6% | [5] -2.6% | [6] 12.8%

CC1(C)C2CC=C(CCO)C1C2 (stereo unspecified)
inactive: [1] -2.85% | [2] -5.8% | [3] 2.05% | [4] -20.6% | [5] 0.05% | [6] -21.4%

O=[N+]([O-])/C(C(Cl)=C(Cl)Cl)=C1\NCCS1
inactive: [1] 39.7% | [2] 25.5% | [3] 40.2% | [4] 9.7% | [5] 34.6% | [6] 42.3%

C=C1C(=O)OC2C=C(C)C3C(OC(=O)c4ccccc4)CC(C)(O)C3CC12 (stereo unspecified)
inactive: [1] 1.4% | [2] -41.4% | [3] 3.05% | [4] 16.6% | [5] -2.75% | [6] 0.45%

CCCCCCC#CC(=O)OCCCC
inactive: [1] -9.8% | [2] -14.9% | [3] 6.05% | [4] -20% | [5] -21.5% | [6] -16.4%

O=[N+]([O-])C1CCC(N=Nc2c(O)ccc3ccccc23)CC1 (stereo unspecified)
inactive: [1] -9.95% | [2] 3.6% | [3] 4.65% | [4] -27% | [5] -50.6% | [6] -0.6%

Cc1nc2c(N)cc(Cl)cc2[nH]1
inactive: [1] 13.2% | [2] 13.3% | [3] 19.6% | [4] 8.25% | [5] -7.3% | [6] 7.75%

Cc1cc(Br)cc(C)c1NC(=O)C(=O)C(C(=O)c1ccncc1)C1OC(=O)c2ccccc21 (stereo unspecified)
inactive: [1] -12.6% | [2] -31.1% | [3] -51.9% | [4] 15.8% | [5] 16.2% | [6] -7.35%

CCOC(=O)C(C(C)=O)C(NO)C(Cl)(Cl)Cl (stereo unspecified)
inactive: [1] 5.4% | [2] 13.6% | [3] 3.4% | [4] 17.1% | [5] 2.2% | [6] -3.05%

CC(C)(C)c1cc2c3c(c1)C(C(F)(F)F)(C(F)(F)F)OS3(=O)(O)OC2(C(F)(F)F)C(F)(F)F
inactive: [1] 22.5% | [2] 38.8% | [3] 15.8% | [4] -2.25% | [5] 4.2% | [6] 39%

O=C(COc1ccc(Cl)c(Cl)c1)Nc1cccc(C(=O)CCl)c1
inactive: [1] 36.6% | [2] 50% | [3] 45.5% | [4] 9.1% | [6] 62.8%
active: [5] 81.3%

CCCCCCCCCCOc1ccc(C=NC/C=C/c2ccc(CC)cc2)cc1
inactive: [1] -19.4% | [2] -13.8% | [3] -13.7% | [4] -50.8% | [5] -1.2% | [6] -23.4%

CC(=O)Nc1ccc(CCNC(=O)c2ccc3ccccc3c2O)cc1
inactive: [1] -21.8% | [2] -33.1% | [3] -15.2% | [4] -6.35% | [5] -11.8% | [6] -13.4%

CCCC(=O)Nc1cccc(C(F)(F)F)c1
inactive: [1] 7.65% | [2] 19.6% | [3] -11.4% | [4] 22.5% | [5] 26.9% | [6] 28.6%
